Source: PubChem BioAssay (National Center for Advancing Translational Sciences (NCATS))
Many of the other results were omitted from the sample, so hits are more common in it than they were.
Methyltransferases – Primary Screen for Target Class Profiling of Small Molecule Inhibitors of Methyltransferases; AID 1745853, 2022; purified enzyme, MTase-Glo SAH luminescence; hits give low values; calls only at 40 µM; 25,000 tested, 3.9% active; call rule not given here
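Each enzyme was reacted with SAM and its substrate, with compounds tested once at 40 uM; SAH formed was read by MTase-Glo luminescence.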
* hit, by the source's call; i = inactive; + = active, no number. % is scaled to controls: 0 for no effect and ±100 for the full control effect.

SMILES | Methyltransferases
COc1ccc(CCN(C)CCCOc2nsc(-c3ccccc3)n2)cc1OC | +
CC1(C(=O)NC2CCCC2)Cn2c(ccc2-c2ccccc2)C(=O)N1CCCc1ccccc1 (centres undefined) | i
CC(C)CCNC(=O)C1(C)Cn2c(cc3ccccc32)C(=O)N1CCc1cccs1 (centres undefined) | i
Cc1cccc(-c2n[nH]n3c2nc(=O)c2ccc(C(=O)NCc4ccc5c(c4)OCO5)cc23)c1 | i
Cc1ccc(NC(=O)Cn2nc3n(C(C)C)c(=O)c4ccc(C(=O)NCC(C)C)cc4n3c2=O)c(C)c1 | i
COc1ccc(N2C(=O)c3cc4sccc4n3CC2(C)C(=O)NC2CCCC(C)C2C)cc1OC (centres undefined) | i
O=C(Cn1ccc2cc(S(=O)(=O)N3CCCCC3)ccc21)N1CCCCC1 | i
COc1ccccc1CN1C(=O)c2cc3oc(C)cc3n2CC1(C)C(=O)NC1CCCCCC1 (centres undefined) | i
C=C1CC[C@@H]2[C@](C)(CO)[C@H](O[C@@H]3O[C@H](CO)[C@@H](O)[C@H](O)[C@H]3O)CC[C@@]2(C)[C@@H]1C/C=C1/C(=O)OC[C@H]1O | i
O=C(CCc1nnc2n(Cc3ccc(Cl)cc3)c(=O)c3ccccc3n12)Nc1ccc(F)cc1 | i
CCOc1ccc(CNC(=O)C(CC)n2ccc3cc(S(=O)(=O)N4CCCCC4)ccc32)cc1 (centres undefined) | i
Cc1ccc(CNC(=O)c2sc(=S)n3c2[nH]c(=O)c2cc4c(cc23)OCO4)cc1 | i
CC(C)OCCCNC(=O)c1ccc2c(=O)[nH]c3c(C(=O)NC4CCCC4)sc(=S)n3c2c1 | i
COc1cccc(-c2cc(NCc3ccc4c(c3)OCO4)nc(N)n2)c1 | +
Cc1cc(Nc2nc(-c3ccccc3)nc3ccccc23)n[nH]1 | i
CCN(CC)CCNC(=O)CCc1nnc2n(Cc3ccccc3)c(=O)c3ccccc3n12 | i
Cc1cnc(Nc2ccc(CN3CCOCC3)cc2)nc1Nc1cccc(S(=O)(=O)NC(C)(C)C)c1 | +
CC1(C)CC[C@]2(C(=O)O)CC[C@]3(C)C(=CCC4[C@@]5(C)C[C@@H](O)[C@H](O)[C@@](C)(CO)C5CC[C@]43C)C2C1 (some centres undefined) | i
CC(C)N(C)Cc1nnnn1CC(=O)N1CCC(CCn2cccn2)CC1 | i
Cc1cccc(NC(=O)CSc2nnc3n(CCC(C)C)c(=O)c4ccccc4n23)c1 | i
CN(C)C/C=C/C(=O)Nc1cc2c(Nc3ccc(F)c(Cl)c3)ncnc2cc1O[C@H]1CCOC1 | +
COc1ccc(OC)c(CNC(=O)Cn2ccc3cc(S(=O)(=O)N4CCC(C)CC4)ccc32)c1 | i
O=S(=O)(c1cc(F)ccc1F)N1CCC(n2cc(CCCO)nn2)CC1 | i
Cc1cc(F)ccc1-c1[nH]nc2ncc(-c3ccnn3C)nc12 | i
NC(N)=NC(=O)c1cnn(-c2cccc3ncccc23)c1C1CC1 | +
SMILES | Methyltransferases
COc1cc(N2CCOCC2)ccc1Nc1ncc(F)c(Nc2ccccc2NS(C)(=O)=O)n1 | +
CCN(CC)CCCNC(=O)CCCc1nnc2n3nc(-c4ccccc4)nc3c3ccccc3n12 | +
COc1ccc(N2CCN(S(=O)(=O)c3ccc4c(c3)n(C)c(=O)n4C)CC2)cc1 | i
Cc1ccc(Cn2c(=O)c3ccccc3n3c(CCC(=O)N4CCC(Cc5ccccc5)CC4)nnc23)cc1 | i
Cc1nn(C)c(=O)n1C1CCN(S(=O)(=O)c2cccs2)CC1 | i
Cc1noc(C)c1CN1CCOC[C@H](O)C1 | i
COc1cc(OC)cc(C(=O)NCC2CCCN(Cc3cc4ccccc4o3)C2)c1 (centres undefined) | i
Cc1ccc(C(=O)CSc2nnc3n(C)c(=O)c4ccc(C(=O)NC5CCCC5)cc4n23)c(C)c1 | i
CC1CCCC(NC(=O)C2(C)Cn3c(cc4occc43)C(=O)N2CCCc2ccccc2)C1C (centres undefined) | i
CCCn1c(=O)c2ccc(Cl)cc2n2c(=O)n(Cc3ccccc3C)nc12 | i
CC(=O)OC1CC2C3(C)CCC(OC(=O)CC(=O)O)C(C)(C)C3CCC2(C)C2(C)CCC(C3(C)CCC(=O)O3)C12 (centres undefined) | i
CN(C)CCCNC(=O)c1ccc(-c2cc(O)c3ncccc3c2)cc1 | +
CCc1ccc(NC(=O)Cn2c(=O)oc3cc(S(=O)(=O)N4CCCC4)ccc32)cc1 | i
Cc1ccc(CNC(=O)C2(C)Cn3nc(C(=O)NCCCc4ccccc4)cc3C(=O)N2C)cc1 (centres undefined) | i
NC(=O)[C@@H](Cc1ccccc1)NC(=O)[C@@H]1C[C@@H](NS(=O)(=O)c2cccs2)CCN1C(=O)CSCC(=O)O | i
CNC(=O)c1cc(C2CC2)nc2onc(C3CCN(C(=O)C4CCCCC4)CC3)c12 | i
Fc1ccc2[nH]ccc2c1-c1nc(N2CCOCC2)c2sc(CN3CCN(CC4CC4)CC3)cc2n1 | +
CCC1c2ccc(C)n2CCN1C(=O)Nc1cccc(SC)c1 (centres undefined) | i
Cc1cc(C)cc(NC(=O)CSc2nnc3n(CCc4ccccc4)c(=O)c4ccccc4n23)c1 | i
Cc1cc(C(=O)N2CCC(Cc3nc(-c4ccccc4)n[nH]3)C2)n(C)n1 (centres undefined) | i
